# Laboratory results: PubChem BioAssay AID720550 (National Center for Advancing Translational Sciences (NCATS), 2013)
# Inconclusive results are not listed. A call without a number means that no potency is given here. Calls of active or inactive are those of the source. Calls follow the shape of the dose curve; as a rule, active = well fitted curve in the direction sought with a large enough effect; inconclusive = small, poorly fitted or top-dose-only effect, or another doubt; inactive = no such curve, though single readings can be large or run the other way.
# Assay: qHTS for Inhibitors of Bloom's syndrome helicase (BLM): Thiazole Orange DNA Binding Counterscreen for SAR.
# Settings: fluorescence; Potency: Thiazole orange DNA displacement; series mostly up to 57.1 µM
# Summary of the method: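 Counterscreen for nonspecific DNA binding: thiazole orange (100 nM) pre-bound to 50 nM unlabeled DNA, test compound added, 15 min room-temperature incubation, then ex 480/em 530 nm fluorescence measured; lack of displacement preferred.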
row,Structure (SMILES),Potency
1,O=C(Nc1ccc(F)c(C(F)(F)F)c1)Nc1nnc(C2CCCCC2)s1,inactive
2,COc1ccc(OC)c(-c2nnc(NC(=O)Nc3ccc4ccccc4c3)s2)c1,inactive
3,O=C(Nc1ccc(Cl)c(Cl)c1)Nc1nnc(-c2cccnc2)s1,inactive
4,N/C(=N\c1nnc(-c2ccncc2)s1)Nc1ccc(Cl)c(Cl)c1,inactive
5,O=C(Nc1ccc(Br)c(Br)c1)Nc1cccc(-c2ccncc2)n1,inactive
6,O=C(Nc1ccc(Br)c(Br)c1)Nc1nnc(-c2cccnc2)s1,inactive
7,O=C(Nc1ccc(-n2ccnc2)c(F)c1)Nc1nnc(-c2ccncc2)s1,inactive
8,COc1ccc(NC(=O)Nc2ccc(-c3nc4ccccc4[nH]3)cc2)cc1OC,inactive
9,Cc1cc(NC(=O)Nc2nnc(-c3cccnc3)s2)ccc1Br,inactive
10,Cc1cc(NC(=O)Nc2nnc(C3CCCCC3)s2)ccc1Br,inactive
11,O=C(Nc1nnc(-c2ccncc2)s1)Nc1ccc(Cl)cc1F,inactive
12,O=C(NCc1ccc(Cl)c(Cl)c1)Nc1nnc(-c2ccncc2)s1,inactive
13,O=C(Nc1ccc(Cl)nc1)Nc1nnc(-c2ccncc2)s1,inactive
14,O=C(Nc1ccc2ccccc2c1)Nc1nnc(-c2ccccc2F)s1,inactive
15,N#Cc1cc(NC(=O)Nc2nnc(-c3ccncc3)s2)ccc1-c1cn[nH]c1,inactive
16,Cc1ccc(-c2nnc(NC(=O)Nc3ccc4ccccc4c3)s2)cc1,inactive
17,O=C(Nc1ccc2ccccc2c1)Nc1nnc(-c2ccccc2Cl)s1,inactive
18,N#CN/C(=N\c1nnc(-c2ccncc2)s1)Nc1ccc(F)c(C(F)(F)F)c1,inactive
19,CC(C)(C)NC(=O)Nc1nnc(-c2ccncc2)s1,inactive
20,CC(=O)c1ccc(NC(=O)Nc2nnc(-c3ccncc3)s2)cc1,inactive

row,Structure (SMILES),Potency
1,Cc1cc(NC(=O)Nc2nnc(-c3ccncc3)s2)ccc1C#N,inactive
2,O=C(Nc1nnc(-c2ccncc2)s1)Nc1ccc(Cl)cc1Cl,inactive
3,O=C(Nc1nnc(-c2ccncc2)s1)Nc1cc(C(F)(F)F)ccc1F,inactive
4,O=C(Nc1ccc(-c2nc3ccccc3[nH]2)cc1)Nc1ccc2c(c1)OCCO2,inactive
5,Cc1cc(NC(=O)Nc2cccc(-c3ccncc3)n2)ccc1Br,inactive
6,COc1ccc(-c2nnc(NC(=O)Nc3ccc4ccccc4c3)s2)cc1OC,inactive
7,CC(=O)c1cccc(NC(=O)Nc2nnc(-c3ccncc3)s2)c1,inactive
8,Cc1ccccc1-c1nnc(NC(=O)Nc2ccc3ccccc3c2)s1,inactive
9,O=C(Nc1ccc(Br)cc1)Nc1nnc(-c2ccncc2)s1,inactive
10,O=C(Nc1ccc2ccccc2c1)Nc1nnc(-c2ccc(O)cc2)s1,inactive
11,O=C(Cc1ccc2ccccc2c1)Nc1nnc(-c2ccncc2)s1,inactive
12,S=C(Nc1ccc(Cl)c(Cl)c1)Nc1nnc(-c2ccncc2)o1,inactive
13,N#Cc1cccc(NC(=O)Nc2nnc(-c3ccncc3)s2)c1,inactive
14,O=C(Nc1ccc(F)c(C(F)(F)F)c1)Nc1nc(-c2ccncc2)cs1,inactive
15,Cc1cnccc1-c1nnc(NC(=O)Nc2ccc(F)c(C(F)(F)F)c2)s1,inactive
16,Cc1cc(NC(=O)Nc2nnc(-c3ccncc3)s2)ccc1F,inactive
17,O=C(Nc1ccc(Cl)c(Cl)c1)Nc1cccc(-c2ccncc2)n1,inactive
18,O=C(Nc1ccccc1)Nc1nnc(-c2ccncc2)s1,inactive
19,Cc1cc(NC(=O)Nc2nnc(C3CCCCC3)s2)ccc1F,inactive
